Drawing on PubChem BioAssay (NCI), this text covers growth for 7 molecules.

Common to all, as to assay: NCI-60 one-dose screen, 48 h (100 = growth as untreated, 0 = no growth, -100 = all killed)
Holding throughout (details): 10 µM unless noted

Assay [1] has as its system DU-145 prostate.
Assay [2] has as its system K-562 leukemia.
Assay [3] deals with MALME-3M melanoma.
For assay [4], the system named is MDA-MB-231 breast.
For assay [5], the system named is RXF 393 renal.
The subject of assay [6] is SF-268 CNS.
For assay [7], the system named is SF-295 CNS.
The test system of assay [8] is SF-539 CNS.
Assay [9] has as its system UACC-257 melanoma.
For assay [10], the system named is M14 melanoma.
Assay [11] deals with HCT-15 colon.
For assay [12], the system named is HT29 colon.
For assay [13], the system named is SNB-75 CNS.
For assay [14], the system named is SNB-19 CNS.
Assay [15] relates to U251 CNS.
The test system of assay [16] is PC-3 prostate.
In assay [17] the test system is SK-MEL-5 melanoma.
In assay [18] the test system is UACC-62 melanoma.
Assay [19] concerns LOX IMVI melanoma.
Assay [20] deals with SK-MEL-28 melanoma.

SMILES strings stand for the structures. Compounds without any hit were thinned out: in the full panel of roughly 83,000, 20% have a hit.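 Each cell line was grown in a 96-well plate and treated with one concentration of compound for 48 hours. Values below 10 were considered active.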 Unmarked numbers belong to inactive results. Active and inactive are the calls of the source.

Consider `COc1ccc(N=Nc2c(N)nn3c(N)c(C#N)c(-c4ccc(F)cc4)nc23)cc1`, for which the growth in [1] is 58.8%; in assay [2], 68.6%; in [3], 48.7%; in [4] it was -9.82% (active); in assay [5] it was 35.1%; in assay [6] it was 61.2%. Besides, the growth was 63% in [7]; -5.21% (active) in assay [8]; 105% in [9]; 80.2% in [10]; 86.1% in assay [11]; 84.6% in assay [12]. Moreover, the growth is 82.4% in assay [13]; 59.5% in assay [14]; 48.7% in assay [15]; 67% in [16]; 34.7% in [17]; 61.5% in assay [18]. The growth in assay [19] was 75.1%; in assay [20], 90.5%.

As for `COC(=O)c1c(C(=O)OC)c2c3ccccc3c3ccccc3n2c1C(=O)C(F)(F)F`, the growth in assay [1] was 106%; in assay [2], 97.2%; in assay [3], 104%; in [4] it was 81.6%; in assay [5], 101%; in [6], 101%. Moreover, the growth in [7] was 94.3%; in assay [8] it was 95.2%; in [9], 111%; in assay [10], 97%; in [11], 101%; in [12], 103%. Moreover, the growth in assay [13] was 87.9%; in assay [14], 102%; in assay [15] it was 105%; in [16] it was 72.4%; in assay [17], 93.7%; in assay [18], 63%. The growth in [19] was 87.7%; in assay [20], 103%.

As to `Cc1ccc2nc(NC(=O)Nc3cccc(Cl)c3)sc2c1`, the growth in assay [1] was 118%; in assay [2] it was 90.3%; in assay [3] it was 93.5%; in assay [4], 92%; in assay [5], 121%; in assay [6], 118%. Further, the growth is 98.8% in [7]; 102% in [8]; 111% in assay [9]; 97.6% in assay [10]; 92% in assay [11]; 104% in [12]. In addition, the growth in [13] is 108%; in assay [14] it was 103%; in [15], 111%; in [16], 92.4%; in [17] it was 97.2%; in assay [18] it was 91.2%. The growth in assay [19] is 88.1%; in [20], 112%.

`O=C1CCC(N2C(=O)c3cccc(NCCOCCOCCOCCC(=O)NCCCC(=O)NC(c4ccc5c(c4)OCO5)c4cc(Cl)c5cccnc5c4O)c3C2=O)C(=O)C1` (stereo not given): the growth in assay [1] was 60%; in [2] it was 22.8%; in assay [3], 29.3%; in [4] it was 25.3%; in assay [5], 43.6%; in [6], 24.4%. The growth in assay [7] was 61.6%; in assay [8], 10.3%; in assay [9], 29.7%; in [10], 54.8%; in assay [11], 88.8%; in [12], 28.5%. In addition, the growth in assay [13] was 62.7%; in assay [14], 28.5%; in [15] it was 27.2%; in [16], 32.5%; in [17], 43.6%; in assay [18], 0.155% (active). The growth in assay [19] was -37.6% (active); in assay [20] it was 20.4%.

For the molecule `COc1ccc(-c2nc3ccc(-c4nnc(SCC(=O)Nc5ccc(/C(C)=N\O)cc5)o4)cc3[nH]2)cc1`, the growth in assay [1] is 71.7%; in [2], 32.4%; in assay [3] it was -20.5% (active); in [4], 56%; in assay [5], -45.2% (active); in [6], 49.4%. Besides, the growth in [7] is 97.7%; in assay [8], -53.4% (active); in assay [9], 50.4%; in assay [10], 28.5%; in assay [11], 93.4%; in [12] it was 86.3%. Besides, the growth was 11.8% in assay [13]; 57% in assay [14]; 18.6% in assay [15]; 44.3% in assay [16]; -75.7% (active) in assay [17]; 14% in [18]. Besides, the results for the growth in assay [19] and in assay [20] were 33.8% and -64.6% (active), respectively.

Consider `O=C(Nc1ccc(S(=O)(=O)N2CCCCC2)cc1)C(Cl)Cl`, for which the growth in assay [1] was 104%; in assay [2], 111%; in assay [3] it was 99.3%; in assay [4], 109%; in [5], 115%; in assay [6] it was 105%. The growth in assay [7] is 106%; in [8], 107%; in [9], 101%; in assay [10] it was 112%; in assay [11], 103%; in assay [12], 109%. The growth in [13] was 103%; in assay [14] it was 93.7%; in assay [15], 98%; in assay [16], 107%; in [17] it was 105%; in [18], 106%. Also, the growth is 100% in assay [19] and 130% in [20].

For `O=C(N/N=C/c1ccc(Cl)o1)c1[nH]c2ccc(Br)cc2c1-c1ccccc1`, the growth in [1] is -49.1% (active); in [2], 8.31% (active); in assay [3], 2.82% (active); in assay [4], -69.9% (active); in assay [5] it was -62.6% (active); in assay [6], 3.21% (active). Besides, the growth was -19.3% (active) in assay [7]; -97.2% (active) in assay [8]; 17% in assay [9]; -3.48% (active) in assay [10]; -33.9% (active) in assay [11]; -34.6% (active) in assay [12]. Further, the growth in assay [13] was -32.9% (active); in [14], 9.24% (active); in assay [15], -89.9% (active); in assay [16] it was 15.7%; in assay [17], -74.7% (active); in assay [18], 3.42% (active). Besides, the growth is -58.2% (active) in assay [19] and 2.44% (active) in assay [20].
